Laboratory results from PubChem BioAssay (NCATS).
For part of these data: Entries with a potency or affinity are not part of this list. Activity calls are given as the source filed them. How the calls were made is not given here.

How the values were obtained:
[1] = Ebola virus entry assay, green fluorescence channel
[2] = Ebola virus entry assay, blue channel fluorescence
[3] = Ebola virus entry assay, ratio channel
[4] = Ebola virus entry assay, green channel fluorescence
[5] = Ebola virus entry assay, reporter ratio channel; Channel type: primary
[6] = Ebola virus entry assay, blue channel (ratio component)
Wherever efficacy is given: 0% is about no effect.

Nc1ccc(S(=O)(=O)Nc2nccs2)cc1
inactive: efficacy [1] -14% | outcome [2] | outcome [3] | outcome [4] | outcome [5] | outcome [6]

C[C@H](O)C(=O)Nc1c(I)c(C(=O)NC(CO)CO)c(I)c(C(=O)NC(CO)CO)c1I
inactive: efficacy [1] 6.82% | outcome [2] | outcome [3] | outcome [4] | outcome [5] | outcome [6]

CCN[C@@H]1C[C@H](N)[C@@H](OC2OC(CN)=CCC2N)[C@H](O)[C@H]1O[C@H]1OC[C@](C)(O)[C@H](NC)[C@H]1O (stereo not given in full)
inactive: efficacy [1] -8.89% | outcome [2] | outcome [3] | outcome [4] | outcome [5] | outcome [6]

CCCCCCc1ccc(O)cc1O
inactive: efficacy [1] -21% | outcome [2] | outcome [3] | outcome [4] | outcome [6]
active: AC50 [5] 39.8 µM

CCOC(=O)OC(C)OC1=C(C(=O)Nc2ccccn2)N(C)S(=O)(=O)c2ccccc21 (stereo not given)
inactive: efficacy [1] 12.4% | outcome [2] | outcome [3] | outcome [4] | outcome [5] | outcome [6]

OC[C@H]1O[C@@H](O[C@@H]2[C@@H](CO)O[C@](O)(CO)[C@H]2O)[C@H](O)[C@@H](O)[C@H]1O
inactive: efficacy [1] -16.4% | outcome [2] | outcome [3] | outcome [4] | outcome [5] | outcome [6]

CCc1oc2ccccc2c1C(=O)c1cc(Br)c(O)c(Br)c1
inactive: efficacy [1] 16.5% | outcome [2] | outcome [3] | outcome [4] | outcome [5] | outcome [6]

O=C1N(c2ccccc2)c2ccccc2C1(Cc1ccncc1)Cc1ccncc1
inactive: efficacy [1] 21.1% | outcome [2] | outcome [3] | outcome [4] | outcome [5] | outcome [6]

CC(NC(CCc1ccccc1)C(=O)O)C(=O)N1C(=O)N(C)CC1C(=O)O (stereo not given)
inactive: efficacy [1] -14.7% | outcome [2] | outcome [3] | outcome [4] | outcome [5] | outcome [6]

Cn1cc(C(=O)[C@@H]2CCc3nc[nH]c3C2)c2ccccc21
inactive: efficacy [1] 15.9% | outcome [2] | outcome [3] | outcome [4] | outcome [6]
active: AC50 [5] 39.8 µM

COc1ccc(CN(CCN(C)C)c2ncccn2)cc1
inactive: efficacy [1] -18% | outcome [2] | outcome [3] | outcome [4] | outcome [5] | outcome [6]

O=C1OC(c2ccc(O)cc2)(c2ccc(O)cc2)c2ccccc21
inactive: efficacy [1] -10.1% | outcome [2] | outcome [3] | outcome [4] | outcome [5] | outcome [6]

CC1(C)S[C@@H]2[C@H](N=CN3CCCCCC3)C(=O)N2[C@H]1C(=O)O
inactive: efficacy [1] -47.1% | outcome [2] | outcome [3] | outcome [4] | outcome [5] | outcome [6]

FC(F)(F)C(F)(F)C(F)(F)C(F)(F)C(F)(F)C(F)(F)C(F)(F)C(F)(F)Br
inactive: efficacy [1] -14.2% | outcome [2] | outcome [3] | outcome [4] | outcome [5] | outcome [6]

N[C@H](C(=O)O)c1ccc(O)cc1
inactive: efficacy [1] 11.9% | outcome [2] | outcome [3] | outcome [4] | outcome [5] | outcome [6]

O=C(NCCc1c[nH]c2ccccc12)c1cccnc1
inactive: efficacy [1] 15.6% | outcome [2] | outcome [3] | outcome [4] | outcome [5] | outcome [6]

O=C(O)c1cccc(-c2noc(-c3ccccc3F)n2)c1
inactive: efficacy [1] 13.1% | outcome [2] | outcome [3] | outcome [4] | outcome [5] | outcome [6]

CC(C)(C)c1nnc(NS(=O)(=O)c2ccc(N)cc2)s1
inactive: efficacy [1] -23% | outcome [2] | outcome [3] | outcome [4] | outcome [5] | outcome [6]

CCOC(=O)C(C)(C)Oc1ccc(Cl)cc1
inactive: efficacy [1] 22.6% | outcome [2] | outcome [3] | outcome [4] | outcome [5] | outcome [6]

C[C@]12CC[C@@H]3c4ccc(O)cc4CC[C@H]3[C@@H]1CC[C@@H]2OC(=O)CCC1CCCC1
inactive: efficacy [1] 23.9% | outcome [2] | outcome [3] | outcome [4] | outcome [5] | outcome [6]

CCN(CC)CC(=O)OCC(=O)[C@@]1(O)CC[C@H]2[C@@H]3CCC4=CC(=O)CC[C@]4(C)[C@H]3[C@@H](O)C[C@@]21C
inactive: efficacy [1] 17.3% | outcome [2] | outcome [3] | outcome [4] | outcome [5] | outcome [6]

CC(=O)Nc1ccn(C2COC(COC(=O)c3ccccc3)O2)c(=O)n1 (stereo not given)
inactive: efficacy [1] -16% | outcome [2] | outcome [3] | outcome [4] | outcome [5] | outcome [6]

CCC(=O)Oc1ccc2c(c1)CC[C@@H]1[C@@H]2CC[C@@]2(C)[C@H]1C[C@@H](OC(=O)CC)[C@@H]2OC(=O)CC
inactive: efficacy [1] -23.4% | outcome [2] | outcome [3] | outcome [4] | outcome [5] | outcome [6]

NS(=O)(=O)c1cc(C(=O)O)c(NCc2ccco2)cc1Cl
inactive: efficacy [1] -30.8% | outcome [2] | outcome [3] | outcome [4] | outcome [5] | outcome [6]

C#Cc1ccc(-c2ccccc2F)cc1
inactive: efficacy [1] 15.3% | outcome [2] | outcome [3] | outcome [4] | outcome [5] | outcome [6]

CCC1NC(=O)c2cc(S(N)(=O)=O)c(Cl)cc2N1 (stereo not given)
inactive: efficacy [1] -10.3% | outcome [2] | outcome [3] | outcome [4] | outcome [5] | outcome [6]

CC(=O)/C=C/C=C1/C2CCC(C2)C1(C)C (stereo not given)
inactive: efficacy [1] -14.5% | outcome [2] | outcome [3] | outcome [4] | outcome [5] | outcome [6]

CCCCC(=O)O[C@]1(C(=O)CO)[C@@H](C)C[C@H]2[C@@H]3CCC4=CC(=O)C=C[C@]4(C)[C@@]3(F)[C@@H](O)C[C@@]21C
inactive: efficacy [1] 22.2% | outcome [2] | outcome [3] | outcome [4] | outcome [5] | outcome [6]

CNC1CCCN(c2c(F)cc3c(=O)c(C(=O)O)cn(C4CC4)c3c2OC)C1 (stereo not given)
inactive: efficacy [1] -29.7% | outcome [2] | outcome [3] | outcome [4] | outcome [5] | outcome [6]

C[N+](C)(C)CCCCCCCCCC[N+](C)(C)C
inactive: efficacy [1] -18% | outcome [2] | outcome [3] | outcome [4] | outcome [5] | outcome [6]

Nc1nc(=O)n([C@@H]2O[C@H](CO)[C@@H](O)[C@@H]2F)cc1I
inactive: efficacy [1] -12.8% | outcome [2] | outcome [3] | outcome [4] | outcome [5] | outcome [6]

CCCCCCCC/C=C\CCCCCCCCN
inactive: efficacy [1] 12.8% | outcome [2] | outcome [3] | outcome [4] | outcome [5] | outcome [6]

CCCOC(=O)c1ccc(N)cc1
inactive: efficacy [1] 7.92% | outcome [2] | outcome [3] | outcome [4] | outcome [5] | outcome [6]

CC(=O)OC/C=C(C)/C=C/C=C(C)/C=C/C1=C(C)CCCC1(C)C
inactive: efficacy [1] -18.2% | outcome [2] | outcome [3] | outcome [4] | outcome [5] | outcome [6]

NC1=NCC2c3ccccc3Cc3ccccc3N12 (stereo not given)
inactive: efficacy [1] 22.9% | outcome [2] | outcome [3] | outcome [4] | outcome [5] | outcome [6]

CCCCCCCCCCCCCCCCCCOCC(O)CO (stereo not given)
inactive: efficacy [1] -25.1% | outcome [2] | outcome [3] | outcome [4] | outcome [5] | outcome [6]

CCc1cccc2c3c([nH]c12)C(CC)(CC(=O)O)OCC3 (stereo not given)
inactive: efficacy [1] 8.5% | outcome [2] | outcome [3] | outcome [4] | outcome [5] | outcome [6]

CCCCCC(N)=O
inactive: efficacy [1] 10.6% | outcome [2] | outcome [3] | outcome [4] | outcome [5] | outcome [6]

CCCCCCCCCCCCCCC[C@H](O)[C@@H](N)CO
inactive: efficacy [1] 25.9% | outcome [2] | outcome [3] | outcome [4] | outcome [5] | outcome [6]

O=C(O)Cn1c(C(=O)Nc2nc(-c3ccccc3Cl)cs2)cc2ccccc21
inactive: efficacy [1] -23.1% | outcome [2] | outcome [3] | outcome [4] | outcome [5] | outcome [6]

O=C(O)C(=O)Nc1cccc(-c2nn[nH]n2)c1
inactive: efficacy [1] 14.4% | outcome [2] | outcome [3] | outcome [4] | outcome [5] | outcome [6]

C1CCN2C[C@@H]3C[C@@H](CN4CCCC[C@@H]34)[C@H]2C1
inactive: efficacy [1] 13.4% | outcome [2] | outcome [3] | outcome [4] | outcome [5] | outcome [6]

CCOCC(O)COc1ccc(NC(=O)CC[S+](C)C)cc1 (stereo not given)
inactive: efficacy [1] -21.6% | outcome [2] | outcome [3] | outcome [4] | outcome [5] | outcome [6]

Cc1ccc(C(C)OC(=O)C2(C)CCC(C(=O)O)C2(C)C)cc1 (stereo not given)
inactive: efficacy [1] 24.8% | outcome [2] | outcome [3] | outcome [4] | outcome [5] | outcome [6]

CC1(C)CCC(C)(C)c2cc(NC(=O)c3ccc(C(=O)O)cc3)ccc21
inactive: efficacy [1] 21.8% | outcome [2] | outcome [3] | outcome [4] | outcome [5] | outcome [6]

OC[C@H]1O[C@@H](OCCc2ccc(O)cc2)[C@H](O)[C@@H](O)[C@H]1O
inactive: efficacy [1] -19% | outcome [2] | outcome [3] | outcome [4] | outcome [5] | outcome [6]

C#CCN(C)Cc1ccccc1
inactive: efficacy [1] -14.7% | outcome [2] | outcome [3] | outcome [4] | outcome [5] | outcome [6]

COc1cc(C(=S)N2CCOCC2)ccc1O
inactive: efficacy [1] -16.3% | outcome [2] | outcome [3] | outcome [4] | outcome [5] | outcome [6]

C[C@H](CCC(=O)O)[C@H]1CC[C@H]2[C@@H]3C(=O)C[C@@H]4CC(=O)CC[C@]4(C)[C@H]3CC(=O)[C@]12C
inactive: efficacy [1] -7.14% | outcome [2] | outcome [3] | outcome [4] | outcome [5] | outcome [6]

CN(C)C(=O)Oc1cccc([N+](C)(C)C)c1
inactive: efficacy [1] -10.1% | outcome [2] | outcome [3] | outcome [4] | outcome [5] | outcome [6]

C#C[C@]1(O)CC[C@H]2[C@@H]3CCc4cc(OC)ccc4[C@H]3CC[C@@]21C
inactive: efficacy [1] 19% | outcome [2] | outcome [4] | outcome [6]
active: AC50 [3] 2.82 µM | AC50 [5] 2.82 µM

CCN(CC)C(=O)c1cccc(C)c1
inactive: efficacy [1] -20% | outcome [2] | outcome [3] | outcome [4] | outcome [5] | outcome [6]

Nc1ccc(S(=O)(=O)Nc2cnc3ccccc3n2)cc1
inactive: efficacy [1] -10.5% | outcome [2] | outcome [3] | outcome [4] | outcome [5] | outcome [6]

CCOC(=O)c1ccc(NC(=O)CN2CCCCC2)cc1
inactive: efficacy [1] -17.3% | outcome [2] | outcome [3] | outcome [4] | outcome [5] | outcome [6]

CCCCCCCCCCCCOCCOCCOCCOCCOCCOCCOCCOCCOCCO
inactive: efficacy [1] -12.9% | outcome [2] | outcome [3] | outcome [4] | outcome [5] | outcome [6]

c1ccc(CC2=NCCN2)cc1
inactive: efficacy [1] -17.9% | outcome [2] | outcome [3] | outcome [4] | outcome [5] | outcome [6]

C=CCCCCCCCCC(=O)O
inactive: efficacy [1] -13.8% | outcome [2] | outcome [3] | outcome [4] | outcome [5] | outcome [6]

C=C1C[C@H]2[C@@H]3C=C(C)C4=CC(=O)CC[C@]4(C)[C@H]3CC[C@]2(C)[C@@]1(OC(C)=O)C(C)=O
inactive: efficacy [1] -35.6% | outcome [2] | outcome [3] | outcome [4] | outcome [5] | outcome [6]

CCOC(=O)n1ccn(C)c1=S
inactive: efficacy [1] -11.5% | outcome [2] | outcome [3] | outcome [4] | outcome [5] | outcome [6]

CN1[C@@H]2CC[C@H]1CC(NC(=O)n1c(=O)[nH]c3ccccc31)C2 (stereo not given in full)
inactive: efficacy [1] -15.6% | outcome [2] | outcome [3] | outcome [4] | outcome [5] | outcome [6]

COc1ccccc1OC(=O)Oc1ccccc1OC
inactive: efficacy [1] -25.8% | outcome [2] | outcome [3] | outcome [4] | outcome [5] | outcome [6]

Cc1ncc(COP(=O)(O)O)c(C=O)c1O
inactive: efficacy [1] -34.1% | outcome [2] | outcome [3] | outcome [4] | outcome [5] | outcome [6]

O=C(O)CP(=O)(O)O
inactive: efficacy [1] -15.3% | outcome [2] | outcome [3] | outcome [4] | outcome [5] | outcome [6]

O=C1Cc2cc(Cl)ccc2N1
inactive: efficacy [1] -20.6% | outcome [2] | outcome [3] | outcome [4] | outcome [5] | outcome [6]

COc1ccc(OC(=O)N(CC(=O)O)Cc2ccc(OCCc3nc(-c4ccccc4)oc3C)cc2)cc1
inactive: efficacy [1] -17% | outcome [2] | outcome [3] | outcome [4] | outcome [5] | outcome [6]
